Screening results as filed in PubChem BioAssay.
Only some compounds are listed: those with a hit (about 7% of all), similar ones and a draw of the others.
AHR act: activates the human aryl hydrocarbon receptor; P35869; AHR-responsive luciferase reporter cells, luminescence; AID 2796; actives 2.5% (n = 320,000); activation, % at 5 µM; in the data active = activation above about 47%
rCAG RNA binder: binds r(CAG) RNA repeats | inhibition, % at 3 µM | actives 1.3% (n = 370,000) | r(CAG) RNA repeat, TO-PRO-1 dye displacement fluorescence;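 active = inhibition above the plate cutoff, the mean of all test compounds on that plate plus 3 SD, cut at about 35% in these data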;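 also: higher means more dye released from RNA so lower well fluorescence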
GRIN3A LBD mod: modulates the human NR3A ligand-binding domain; NR3A LBD differential scanning fluorimetry, Tm shift; 0% = protein alone, 100% = glycine-bound protein; Tm shift relative to glycine control, % at 25 µM; actives 2.5% (n = 340,000); AID 1259313;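 active = melting temperature shift of at least 10% of the positive control shift, at one fixed dose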
ADAM17 inh: ADAM17 inhibition, QFRET primary screen | actives 0.83% (n = 370,000) | P78536 | recombinant ADAM17, EDANS/DABCYL FRET peptide cleavage | inhibition, % at 6.95 µM;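 active = inhibition above the mean of compounds lying between control limits plus 3 SD, set per campaign, cut at about 8.5% in these data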
KLK7 zymogen act: proKLK7 (human) activation, primary screen. P49862. purified proKLK7, EDANS-DABCYL substrate fluorescence; 100% is mature enzyme control, 0% vehicle. activation, % at 7 µM. actives 0.9% (n = 370,000). AID 652039;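 active = activation above the mean of all tested compounds plus 3 SD, computed per campaign excluding outliers beyond control limits, cut at about 13% in these data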
Target sequence (P49862 whole entry, looked up): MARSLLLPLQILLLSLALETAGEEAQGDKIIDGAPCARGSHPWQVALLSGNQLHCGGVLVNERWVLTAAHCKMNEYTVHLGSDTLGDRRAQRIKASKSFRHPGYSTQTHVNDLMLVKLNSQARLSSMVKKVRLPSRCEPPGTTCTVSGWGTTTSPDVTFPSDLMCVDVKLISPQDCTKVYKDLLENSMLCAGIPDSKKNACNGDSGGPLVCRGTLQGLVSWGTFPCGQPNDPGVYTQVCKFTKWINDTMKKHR
ADAM10 inh: ADAM10 inhibition, QFRET primary screen. O14672. recombinant ADAM10, EDANS/DABCYL FRET peptide cleavage, 3 h. inhibition, % at 7 µM. actives 0.62% (n = 370,000);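 active = inhibition above a per-campaign cutoff equal to the mean of compounds falling between control-based bounds plus 3 SD, cut at about 20% in these data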
rCAG binder conf: r(CAG) RNA repeat binding, confirmation | inhibition, % at 3 µM | TO-PRO-1 dye displacement fluorescence | shares compounds with rCAG RNA binder | actives 70% (n = 4,300) | AID 652065;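 active = inhibition above a per-plate cutoff, the mean inhibition of sample wells plus 3 SD, cut at about 35% in these data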;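 also: loss of TO-PRO-1 fluorescence as compound displaces dye from 1x1 AA loop RNA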
dCAG dye counter: counter-screen for rCAG RNA binders: DNA CAG dye complex inhibitors | d(CAG) DNA oligo TO-PRO-1 dye displacement, fluorescence | actives 94% (n = 4,300) | inhibition, % at 3 µM | AID 652068 | shares compounds with rCAG RNA binder;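 active = inhibition above its plate's cutoff, the mean test-well inhibition plus 3 SD, cut at about 4.8% in these data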;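 also: hits displace the dye from DNA and so lower well fluorescence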
dCAG dye DR: DNA CAG dye complex inhibition, dose response counter-screen. AID 686960. DNA CAG/GTC duplex TO-PRO-1 dye displacement fluorescence. IC50, µM. actives 20% (n = 250). shares compounds with rCAG RNA binder; in the data active = IC50 below about 10 µM
Numbers stand for hits; – = inactive; · = not tested or not shown.

SMILES | AHR act | rCAG RNA binder | GRIN3A LBD mod | ADAM17 inh | KLK7 zymogen act | ADAM10 inh | rCAG binder conf | dCAG dye counter | others
CC(=O)Nc1nc(C)c(Oc2ccccc2)c(=O)[nH]1 | – | – | – | – | – | – | · | ·
CCCCOCCCNC(=O)C[C@@H]1C[C@]2(C(=O)OCC)CCC3=C2N(CCC3)C1=O | · | – | · | – | – | – | · | ·
O=C1c2ccccc2C(=O)C1c1ccc(O)cc1 | – | – | – | – | – | – | · | ·
Cc1oc(-c2ccccc2Cl)nc1CS(=O)CC(=O)NCCc1ccccc1 (stereo not given) | – | – | – | – | – | – | · | ·
COc1ccc(-c2cc(=O)n(-c3nc4ccccc4[nH]3)[nH]2)cc1 | – | 38.9 | – | – | – | – | – | 10.3
CC(C)(C)OC(=O)N1CCC(c2cc(=O)n3[nH]cc(C(=O)NC4CCCC4)c3n2)CC1 | – | 55 | – | – | – | – | 48 | 13
Cc1ccc(C(=O)N2CCC[C@@H]2C(=O)N2CCC[C@@H]2C(=O)NCc2ccccc2)cc1 | · | – | · | – | – | – | · | ·
CCN(C(=O)[C@@H](C)[C@@H](O)c1ccc(Cl)cc1)c1ccccc1 | · | – | · | – | – | – | · | ·
O=C1C(Cl)=C(NCCc2ccccc2)C(=O)c2ccccc21 | · | – | – | – | – | – | · | ·
COc1ccccc1NC(=O)c1cc2ccc(O)cc2o/c1=N\O | – | 45.9 | 35.6 | – | – | – | – | 7.5
CS(=O)(=O)N(CC(=O)N1CCN(c2ccccc2)CC1)c1cccc(Br)c1 | – | – | – | – | – | – | · | ·
O=C(CC1SC(=O)N(c2ccccc2)C1=O)Nc1ccc(Br)cc1 (stereo not given) | – | 42.1 | 29.7 | – | – | – | – | 8.1
COC(=O)[C@]12C[C@H](CC(=O)NCc3cccs3)C(=O)N(Cc3ccco3)C1=C[C@H](COCc1ccccc1)O[C@@H]2C | · | – | · | – | – | – | · | ·
O=[N+]([O-])c1ccc(-c2cn3c(n2)CCC3)cc1 | – | – | – | – | – | – | · | ·
CCc1ccccc1CNC(=O)C1CCC(CNS(=O)(=O)c2cccc3cccnc23)CC1 (stereo not given) | · | – | · | – | – | – | · | ·
Cc1ccc(-c2nn(-c3ccccc3)cc2C(=O)Nc2ccc(C(=O)O)cc2)cc1 | – | 44.4 | – | – | – | – | 36.9 | 8.2
O=C(N/N=C/c1ccccn1)c1cccc(S(=O)(=O)Nc2ccccc2Cl)c1 | – | – | – | – | – | – | · | ·
CCOC(=O)c1c(C)[nH]c(C)c1S(=O)(=O)NCCc1ccco1 | – | – | – | – | – | – | · | ·
Cc1ccc2nc(-c3cccc(Br)c3)c(Cc3ccccc3C(F)(F)F)n2c1 | · | 35.5 | · | – | – | – | – | 4.8
O=C(OC12CCCN(C1)/C(=C/c1cccc(Cl)c1)C2)c1ccccc1 (stereo not given) | · | – | · | – | – | – | · | ·
CCc1cc2ccc(C)cc2nc1SCC(=O)Nc1cc(OC)c(OC)cc1C(=O)O | – | 45 | – | – | – | – | 76 | 28 | dCAG dye DR=–
Cc1sc2nc(CN3CCOCC3)nc(NS(=O)(=O)c3cc(Cl)ccc3Cl)c2c1C | – | 53 | – | – | – | – | 46 | 10
NS(=O)(=O)c1ccc(Nc2nc3ccccc3nc2NS(=O)(=O)c2cccc([N+](=O)[O-])c2)cc1 | – | 94.4 | 32.0 | – | – | – | 87.7 | 61.8
CC(C)OC(=O)CSc1nc(-c2ccc(F)cc2)nc2ccc(F)cc12 | – | – | – | – | – | – | · | ·
O=C(N/N=C/c1ccc(Cl)cc1)c1ccc2nc[nH]c2c1 | · | – | · | – | – | – | · | ·
SMILES | AHR act | rCAG RNA binder | GRIN3A LBD mod | ADAM17 inh | KLK7 zymogen act | ADAM10 inh | rCAG binder conf | dCAG dye counter | others
C[C@H](NC(=O)c1nc[nH]c1C(=O)NCC(=O)OC(C)(C)C)C(=O)OC(C)(C)C | – | – | – | – | – | – | · | ·
O=C(O)Cc1ccc(N=Nc2c(O)c(C(=O)O)cc3ccccc23)cc1 | – | 87 | – | – | – | – | 58 | 23
CC[C@@H](C)[C@H](NC(=O)Cc1c(C)c2cc3c(C)c(C)oc3c(C)c2oc1=O)C(=O)O | – | 37 | – | – | – | – | – | 7.1
CCC(C(=O)O)n1nnc(-c2ccc(-c3ccc(OC)cc3)cc2)n1 (stereo not given) | – | 48 | – | – | – | – | 36 | 10
CCOC(=O)c1c[nH]n(-c2ccccc2)c1=O | – | – | – | – | – | – | · | ·
O=C(CCS(=O)(=O)c1ccccc1)Nc1cc(Cl)ccc1F | · | – | · | – | – | – | · | ·
COc1ccc(OC)c(C2Nc3c(Cl)ccc(C(=O)O)c3C3C=CCC32)c1 (stereo not given) | – | 49.9 | – | – | – | – | – | 7.1
CCCCN1C[C@@H](COCc2ccccc2)Oc2cc(F)ccc2S1(=O)=O | · | – | · | – | – | – | · | ·
Cc1cc(OCc2nc(N)nc(N)c2-c2ccc(Cl)c(Cl)c2)ccc1[N+](=O)[O-] | · | – | – | – | – | – | · | ·
COc1cccc(-c2coc3c(C)c4oc(=O)c(CCC(=O)O)c(C)c4cc23)c1 | – | 58 | · | – | – | – | 74 | 34 | dCAG dye DR=–
C=CCc1cc(/C=C2/NC(=O)N(CC)C2=O)cc(OCC)c1OCc1ccc(C(=O)O)cc1 | – | 43 | – | – | – | – | 41 | 10
COc1ccc2[nH]c3c(c2c1)CCN[C@]31C(=O)N(Cc2cn(Cc3ccccc3)nn2)c2ccc(F)cc21 | · | – | · | – | – | – | · | ·
Cc1ccccc1S(=O)(=O)N1C(c2ccc(Cl)cc2)CC=C(C(=O)O)C1c1cccc(Cl)c1 (stereo not given) | · | 83.6 | · | – | – | – | 76.9 | 40.4
Cc1ccc(OCc2nnn(CC(=O)NS(=O)(=O)c3c(C)noc3C)c2-c2ccccc2)cc1 | · | 61 | · | – | – | – | 67 | 19
CC(=O)c1ccc(OCc2c(-c3ccccc3)nnn2CC(=O)NS(=O)(=O)c2ccccc2C)cc1 | · | 52 | · | – | – | – | 49 | 14
Cc1ccc(S(=O)(=O)C=CS(=O)(=O)c2ccc(C)cc2)cc1 | · | – | · | – | – | – | · | ·
O=C(O)C(Cc1c[nH]c2ccccc12)N1C(=O)C2C3c4ccccc4C(c4ccccc43)[C@@H]2C1=O (stereo not given in full) | – | 50 | – | – | – | – | 45 | 12
O=C1NC(=S)/C(=C\c2ccc(-c3ccccc3Cl)o2)S1 | – | 79.8 | – | – | – | – | 67.5 | 34.5
